# Data: ChEMBL document CHEMBL5606460, “ASAP - DENV-2 NS2B-NS3 protease fluorescence single point” (2024)
# Screen size: about 2,000 compounds; about 110 (5.5%) showed an effect of 50% or more. The full list was thinned out, with strong results kept by preference.
# Target: Genome polyprotein (dengue virus type 2) (UniProt P29990)
# [1] = Thailand/16681/1984, Concentration 25.0 uM, Number of replicates 1.0
compound,measurement,setting,value
O=Cc1ccc(N2CCC(C(=O)N3CCC(O)(c4ccc(Br)cc4)CC3)CC2)cc1,inhibition,[1],14.6%
O=Cc1ccc(N2CCC(C(=O)NCc3cccc([N+](=O)[O-])c3)CC2)cc1,inhibition,[1],11%
NC(=O)c1ccc(Cl)c(NC(=O)C2CCN(c3ccc(C=O)cc3)CC2)c1,inhibition,[1],13.8%
Cc1cc(CO)c2cccc(Cc3cccc(NC(=O)Cc4cccc(CN)c4)c3)c2n1,inhibition,"Thailand/16681/1984, Concentration 49.95 uM, Number of replicates 2.0, Standard deviation 1.5571170041089204 %",9.22%
same,inhibition,"Thailand/16681/1984, Concentration 99.9 uM, Number of replicates 2.0, Standard deviation 3.140543082582705 %",20.8%
NCc1cccc(NC(=O)[C@@H](NC(=O)OCc2ccccc2)C(C2CCC2)C2CCC2)c1,inhibition,"Thailand/16681/1984, Concentration 49.5 uM, Number of replicates 2.0, Standard deviation 1.0931409988329541 %",0.575%
same,inhibition,"Thailand/16681/1984, Concentration 99.01 uM, Number of replicates 2.0, Standard deviation 7.259842534821406 %",21.9%
same,inhibition,"Thailand/16681/1984, Concentration 198.0 uM, Number of replicates 2.0, Standard deviation 0.026391345013157583 %",99.8%
NCc1cccc(NC(=O)[C@@H](CO)NC(=O)OCc2ccccc2)c1,inhibition,"Thailand/16681/1984, Concentration 49.5 uM, Number of replicates 2.0, Standard deviation 0.4735169770341957 %",-3.34%
same,inhibition,"Thailand/16681/1984, Concentration 99.01 uM, Number of replicates 2.0, Standard deviation 2.1222171442022573 %",-3.24%
same,inhibition,"Thailand/16681/1984, Concentration 198.0 uM, Number of replicates 2.0, Standard deviation 1.1527028197814282 %",-3.94%
CC(C)(C)[C@@H](NC(=O)OCc1ccccc1)C(=O)Nc1cccc(CN)c1,inhibition,"Thailand/16681/1984, Concentration 49.5 uM, Number of replicates 2.0, Standard deviation 1.83793572376561 %",-6.76%
same,inhibition,"Thailand/16681/1984, Concentration 99.01 uM, Number of replicates 2.0, Standard deviation 1.8206757463634287 %",-7.66%
same,inhibition,"Thailand/16681/1984, Concentration 198.0 uM, Number of replicates 2.0, Standard deviation 1.2664180516369132 %",-8.05%
NCc1cccc(NC(=O)[C@@H](NC(=O)OCc2ccccc2)C2CCCCC2)c1,inhibition,"Thailand/16681/1984, Concentration 49.5 uM, Number of replicates 2.0, Standard deviation 3.75421470496627 %",-3.1%
same,inhibition,"Thailand/16681/1984, Concentration 99.01 uM, Number of replicates 2.0, Standard deviation 3.4431804249233626 %",-1.76%
same,inhibition,"Thailand/16681/1984, Concentration 198.0 uM, Number of replicates 2.0, Standard deviation 6.458747607105988 %",79.9%
C[C@@H](NC(=O)OCc1ccccc1)C(=O)Nc1cccc(CN)c1,inhibition,"Thailand/16681/1984, Concentration 49.5 uM, Number of replicates 2.0, Standard deviation 1.8366578313187596 %",-7.57%
same,inhibition,"Thailand/16681/1984, Concentration 198.0 uM, Number of replicates 2.0, Standard deviation 1.0835833369227144 %",-9.56%
CC(C)C[C@@H](NC(=O)OCc1ccccc1)C(=O)Nc1cccc(CN)c1,inhibition,"Thailand/16681/1984, Concentration 49.5 uM, Number of replicates 2.0, Standard deviation 3.1792600205617827 %",-4.42%
same,inhibition,"Thailand/16681/1984, Concentration 99.01 uM, Number of replicates 2.0, Standard deviation 3.3347078817009965 %",-3.69%
same,inhibition,"Thailand/16681/1984, Concentration 198.0 uM, Number of replicates 2.0, Standard deviation 3.065424880922284 %",-2.71%
C[C@H](NC(=O)C1CCN(c2ccc(C=O)cc2)CC1)c1ccc(S(C)(=O)=O)cc1,inhibition,[1],12.5%
CCN(C(=O)C1CCN(c2ccc(C=O)cc2)CC1)[C@H]1CCOC(C)(C)C1,inhibition,[1],13%
NCc1cccc(NC(=O)[C@@H](Cc2cccc(O)c2)NC(=O)OCc2ccccc2)c1,inhibition,"Thailand/16681/1984, Concentration 49.5 uM, Number of replicates 2.0, Standard deviation 2.8573642237031027 %",-3.63%
same,inhibition,"Thailand/16681/1984, Concentration 99.01 uM, Number of replicates 2.0, Standard deviation 1.9175045904819328 %",-3.65%
same,inhibition,"Thailand/16681/1984, Concentration 198.0 uM, Number of replicates 2.0, Standard deviation 1.9524208099559948 %",-2.84%
COc1cc(C(=O)N(C)C)nc(N2CCNCC2)n1,inhibition,"Thailand/16681/1984, Concentration 49.5 uM, Number of replicates 2.0, Standard deviation 4.026406870890022 %",-3.23%
same,inhibition,"Thailand/16681/1984, Concentration 99.01 uM, Number of replicates 2.0, Standard deviation 2.6098419358385048 %",-4.25%
same,inhibition,"Thailand/16681/1984, Concentration 198.0 uM, Number of replicates 2.0, Standard deviation 2.250930669275132 %",-2.7%
CCCC[C@H](NC(=O)OC(C)(C)C)C(=O)N[C@H](C(=O)NCc1ccc(C(N)=O)cc1)c1ccc(OCc2ccccc2)cc1,inhibition,"Thailand/16681/1984, Concentration 49.5 uM, Number of replicates 2.0, Standard deviation 0.5441055304446053 %",-3.24%
same,inhibition,"Thailand/16681/1984, Concentration 99.01 uM, Number of replicates 2.0, Standard deviation 1.2410372194636528 %",12.6%
same,inhibition,"Thailand/16681/1984, Concentration 198.0 uM, Number of replicates 2.0, Standard deviation 0.08996362825826161 %",97.6%
CC(C)(C)OC(=O)N[C@H](C(=O)Nc1ccc(CN)cc1)c1ccc(OCc2ccccc2)cc1,inhibition,"Thailand/16681/1984, Concentration 49.5 uM, Number of replicates 2.0, Standard deviation 0.7638001086987946 %",-1.42%
same,inhibition,"Thailand/16681/1984, Concentration 99.01 uM, Number of replicates 2.0, Standard deviation 0.5692523211680847 %",0.423%
same,inhibition,"Thailand/16681/1984, Concentration 198.0 uM, Number of replicates 2.0, Standard deviation 0.3400589812244498 %",5.26%
CC(C)(C)OC(=O)N[C@H](C(=O)Nc1cccc(C(N)=O)c1)c1ccc(OCc2ccccc2)cc1,inhibition,"Thailand/16681/1984, Concentration 49.5 uM, Number of replicates 2.0, Standard deviation 1.188000805409302 %",2.72%
same,inhibition,"Thailand/16681/1984, Concentration 99.01 uM, Number of replicates 2.0, Standard deviation 0.11203913598390365 %",5.59%
same,inhibition,"Thailand/16681/1984, Concentration 198.0 uM, Number of replicates 2.0, Standard deviation 0.9108004769909699 %",7.47%
CC(C)(C)OC(=O)N[C@H](C(=O)Nc1cccc(CN)c1)c1ccc(OCc2ccccc2)cc1,inhibition,"Thailand/16681/1984, Concentration 49.5 uM, Number of replicates 2.0, Standard deviation 1.7551947166429631 %",-1.9%
same,inhibition,"Thailand/16681/1984, Concentration 99.01 uM, Number of replicates 2.0, Standard deviation 0.05489981052071439 %",3.23%
same,inhibition,"Thailand/16681/1984, Concentration 198.0 uM, Number of replicates 2.0, Standard deviation 0.6374768156986698 %",15%
CCCC[C@@H](NC(=O)OC(C)(C)C)C(=O)N[C@@H](C(=O)NCc1ccc(CN)cc1)c1ccc(OCc2ccccc2)cc1,inhibition,"Thailand/16681/1984, Concentration 49.5 uM, Number of replicates 2.0, Standard deviation 1.8529777654117539 %",94%
same,inhibition,"Thailand/16681/1984, Concentration 99.01 uM, Number of replicates 2.0, Standard deviation 0.005880328304239935 %",100%
same,inhibition,"Thailand/16681/1984, Concentration 198.0 uM, Number of replicates 2.0, Standard deviation 0.014706215557209234 %",99.9%
Cc1cnccc1NC(=O)c1ccc2c(c1)COCC2,inhibition,"Thailand/16681/1984, Concentration 49.5 uM, Number of replicates 2.0, Standard deviation 2.5121871293930202 %",-1.99%
same,inhibition,"Thailand/16681/1984, Concentration 99.01 uM, Number of replicates 2.0, Standard deviation 1.8322256055090813 %",-1.68%
same,inhibition,"Thailand/16681/1984, Concentration 198.0 uM, Number of replicates 2.0, Standard deviation 3.8354075529759903 %",-1.51%
NCc1cccc(NC(=O)C2(NC(=O)OCc3ccccc3)CC(F)(F)C2)c1,inhibition,"Thailand/16681/1984, Concentration 49.5 uM, Number of replicates 2.0, Standard deviation 2.2677200349668407 %",-2.94%
same,inhibition,"Thailand/16681/1984, Concentration 99.01 uM, Number of replicates 2.0, Standard deviation 0.8839411333719474 %",-2.06%
same,inhibition,"Thailand/16681/1984, Concentration 198.0 uM, Number of replicates 2.0, Standard deviation 0.8051076448684426 %",-2.25%
Cc1cc(CO)c2cccc(Cc3ccccc3NC(=O)CN3CCOCC3)c2n1,inhibition,"Thailand/16681/1984, Concentration 49.95 uM, Number of replicates 2.0, Standard deviation 1.5612707024702146 %",-2%
same,inhibition,"Thailand/16681/1984, Concentration 99.9 uM, Number of replicates 2.0, Standard deviation 0.4618038620708361 %",3.39%
COc1cc(Cc2cnc(N)c(C(F)F)c2)nc(N2CCNCC2)n1,inhibition,"Thailand/16681/1984, Concentration 49.5 uM, Number of replicates 2.0, Standard deviation 0.44655669171298956 %",1.19%
same,inhibition,"Thailand/16681/1984, Concentration 99.01 uM, Number of replicates 2.0, Standard deviation 0.9500169394185984 %",3.1%
same,inhibition,"Thailand/16681/1984, Concentration 198.0 uM, Number of replicates 2.0, Standard deviation 0.4205436146652173 %",6.14%
CCCOc1ccc([C@H](C)NC(=O)C2CCN(c3ccc(C=O)cc3)CC2)cc1,inhibition,[1],7.26%
COc1ccc(C[C@H]2c3cc(OC)c(OC)cc3CCN2C(=O)C2CCN(c3ccc(C=O)cc3)CC2)cc1OC,inhibition,[1],15.8%
O=c1c(N2CC[C@H](CO)C2)nccn1C1CC1,inhibition,"Thailand/16681/1984, Concentration 49.5 uM, Number of replicates 2.0, Standard deviation 2.4482264734756005 %",8.46%
same,inhibition,"Thailand/16681/1984, Concentration 99.01 uM, Number of replicates 2.0, Standard deviation 2.8900822321462307 %",18%
same,inhibition,"Thailand/16681/1984, Concentration 198.0 uM, Number of replicates 2.0, Standard deviation 2.1394185374850085 %",33.2%
